The values that follow come from the supplement of paper PMC8773631.

Structures can show the parent of a compound that is named as a salt. ± gives the uncertainty stated by the source.

This assay has as its system NCC-MFS5-C1. The assay can be described thus: cell viability relative to DMSO control; higher = less growth inhibition. To be noted: 10 µM; treatment time: 3 days. Here is the method:
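NCC-MFS5-C1 myxofibrosarcoma cells (1x10^4 per well, 384-well) were treated on day 2 with 10 µM of each drug. On day 5, viability was read by CCK-8 absorbance at 450 nm and normalised to the DMSO control (%), n = 2.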
As to `FC(F)(F)c1ccc(CNc2ccc(Cc3c[nH]c4ncc(Cl)cc34)cn2)cn1` [Pexidartinib (PLX3397)], the cell viability was found to be 72.5 ± 5.8%.

Take `O=C1NC(=O)[C@@H](c2cn3c4c(cccc24)CCC3)[C@@H]1c1c[nH]c2ccccc12` [Tivantinib (ARQ 197)]: the cell viability came out at 48.3 ± 1.5%.

Regarding `CC1=C(/C=C/C(C)=C/C=C/C(C)=C/C(=O)O)C(C)(C)CCC1` [Tretinoin], the cell viability amounted to 78.5 ± 4.5%.

Consider `CC(C)(C)c1cc(NC(=O)Nc2ccc(-c3cn4c(n3)sc3cc(OCCN5CCOCC5)ccc34)cc2)no1` [Quizartinib (AC220)], for which the cell viability stood at 57.8 ± 2.7%.

For the molecule `CC1=C(CC(=O)O)c2cc(F)ccc2/C1=C\c1ccc([S+](C)[O-])cc1` (configuration not stated) [Sulindac], the cell viability stood at 103.76 ± 0.032%.

For `Nc1[nH]cnc2ncnc1-2` [Adenine HCl], the cell viability amounted to 98.1 ± 6.5%.

Take `Nc1nc(Cl)nc2c1ncn2[C@@H]1O[C@H](CO)[C@@H](O)[C@@H]1F` [Clofarabine]: the cell viability turned out to be 98.8 ± 21%.

For the molecule `O=C(/C=C/c1cccc(S(=O)(=O)Nc2ccccc2)c1)NO` [Belinostat (PXD101)], the cell viability was 26.9 ± 0.53%.

Take `Nc1nc(F)nc2c1ncn2[C@@H]1O[C@H](CO)[C@@H](O)[C@@H]1O` [Fludarabine]: the cell viability was determined as 96.3 ± 7.3%.

For `COc1ccc2[nH]c([S@@+]([O-])Cc3ncc(C)c(OC)c3C)nc2c1` [Esomeprazole Sodium], the cell viability stood at 74.6 ± 1.4%.

For `CC[C@@]1(O)C(=O)OCc2c1cc1n(c2=O)Cc2cc3c(CN(C)C)c(O)ccc3nc2-1` [Topotecan HCl], the cell viability stood at 33.3 ± 5.3%.

With `O=C(c1cc(Cc2n[nH]c(=O)c3ccccc23)ccc1F)N1CCN(C(=O)C2CC2)CC1`, the cell viability stood at 78 ± 9.1%.

`O=[n+]1c(CBr)c(CBr)n([O-])c2ccccc21` [Conoidin A]: the cell viability was determined as 86.4 ± 1.1%.

In the case of `Nc1ccn([C@@H]2O[C@H](CO)[C@@H](O)[C@@H]2O)c(=O)n1` [Cytosine β-D-arabinofuranoside hydrochloride], the cell viability is 118 ± 20%.

`C[C@H](NC(=O)Cc1cc(F)cc(F)c1)C(=O)N[C@H](C(=O)OC(C)(C)C)c1ccccc1`: the cell viability was 108 ± 11%.

Consider `Cc1ccc(NC(=O)c2ccc(CN3CCN(C)CC3)cc2)cc1Nc1nccc(-c2cccnc2)n1` [Imatinib (STI571)], for which the cell viability stood at 72.9 ± 3.3%.

For the molecule `CC1(COc2ccc3c(c2)ncn3-c2ccc3cccc(N4CCC(N)CC4)c3n2)COC1`, the cell viability is 26.1 ± 3.3%.

Regarding `Nc1nnc(-c2cccc(Cl)c2Cl)c(N)n1` [Lamotrigine], the cell viability was determined as 90 ± 4.7%.

As for `COc1ccc(C2=N[C@@H](c3ccc(Cl)cc3)[C@@H](c3ccc(Cl)cc3)N2C(=O)N2CCNC(=O)C2)c(OC(C)C)c1` [Nutlin-3], the cell viability was 88.6 ± 1.8%.

For the molecule `C=CC(=O)Nc1cccc(Nc2nc(Nc3ccc(N4CCN(C(C)=O)CC4)cc3OC)ncc2C(F)(F)F)c1` [Rociletinib (CO-1686, AVL-301)], the cell viability is 54.97 ± 0.41%.

As to `FC(F)(F)c1ccc(/C=C/c2nc(COc3ccc(CCCCn4ccnn4)cc3)co2)cc1` [Mubritinib (TAK 165)], the cell viability is 96 ± 3.5%.

For `Cc1cn(-c2cc(NC(=O)c3ccc(C)c(Nc4nccc(-c5cccnc5)n4)c3)cc(C(F)(F)F)c2)cn1` [Nilotinib (AMN-107)], the cell viability was determined as 57.2 ± 3.6%.

For `COc1ccc(/C=C/C(=O)Nc2ccccc2C(=O)O)cc1OC` [Tranilast], the cell viability amounted to 80.2 ± 2.5%.

On to `CCCCC1C(=O)N(c2ccccc2)N(c2ccccc2)C1=O` [Phenylbutazone], for which the cell viability turned out to be 72.5 ± 5.7%.

On to `Nc1nc(CC(=O)Nc2ccc(CCNC[C@H](O)c3ccccc3)cc2)cs1` [Mirabegron], for which the cell viability worked out at 82.5 ± 4.6%.

As to `O=c1[nH]c(=O)n(C2CCCO2)cc1F` (configuration not stated), the cell viability worked out at 88.2 ± 5.4%.

As to `Cc1[nH]c(/C=C2\C(=O)Nc3ccccc32)c(C)c1CCC(=O)O` [Orantinib (TSU-68, SU6668)], the cell viability was determined as 80.2 ± 1.5%.

For `COc1cc(Nc2c(C#N)cnc3cc(OCCCN4CCN(C)CC4)c(OC)cc23)c(Cl)cc1Cl` [Bosutinib (SKI-606)], the cell viability was found to be 22.1 ± 0.85%.

As for `COc1ccc2c(c1OC)C(=O)O[C@@H]2[C@H]1c2c(cc3c(c2OC)OCO3)CCN1C` [Noscapine HCl], the cell viability is 75.82 ± 0.21%.

Take `CN1c2cc(O)c(N=NC(N)=O)cc2CC1S(=O)(=O)O` (configuration not stated) [Carbazochrome sodium sulfonate (AC-17)]: the cell viability came to 78.6 ± 7.6%.

As to `CC(=O)O[C@H]1C(=O)[C@@]2(C)[C@H]([C@H](OC(=O)c3ccccc3)[C@]3(O)C[C@H](OC(=O)[C@H](O)[C@@H](NC(=O)c4ccccc4)c4ccccc4)C(C)=C1C3(C)C)[C@]1(OC(C)=O)CO[C@@H]1C[C@@H]2O` [Paclitaxel], the cell viability was determined as 53.9 ± 3.3%.

Turning to `Nc1cccc2c1CN(C1CCC(=O)NC1=O)C2=O` (configuration not stated) [Lenalidomide], the cell viability was 105 ± 4.7%.
